Consider 13 compounds from PubChem BioAssay.

A short description of test [1]: inhibitors of TNFa-induced NFkB p65 translocation, primary screen, imaging, HUVEC, MLSMR starter and 10KST1 sets (AID 438;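 active = inhibition above 20% together with a positive visual image hit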;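 note: compound added about 3h40 before a 20 min TNFalpha stimulation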;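 for inhibition: signal is the nuclear over cytoplasmic p65 intensity ratio per well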). To be noted: HUVEC TNFa-induced p65 nuclear translocation; cell count: measured here: nuclei count (cytotoxicity indicator), at 2.08 µM; inhibition: at 2 µM, stronger effect = higher value, 0% TNFa-plus-vehicle, 100% no-TNFa wells.
The nature of test [2]: inhibitors of mutant huntingtin aggregation, primary screen, imaging, exon1htt(103Q)mCFP cells, high-content imaging (AID 483;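 active = visual image review flags a hit and inhibition of aggregation exceeds 20%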;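 note: compound exposure lasted 3 days before fixation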;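 for nuclei count: percent of the per-plate median nuclei count of sample wells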). To be noted: exon1htt(103Q)mCFP cell line, aggregate imaging, at 2 µM; inhibition of aggregation: stronger effect = higher value; nuclei count: measured here: cell count, toxicity.
Test [3] can be described thus: inhibitors of E-selectin induction by TNFa, primary screen, imaging, HUVEC, immunofluorescence, MLSMR starter and 10KST1 sets (AID 487;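 active = visually confirmed hit in the image check and inhibition above 20%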;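 for inhibition: signal is fraction of cell area covered by stained E-selectin grains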;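 for nuclei count: 100% = median nuclei count of all wells on the same plate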). To be noted: HUVEC TNFalpha-induced E-selectin immunofluorescence imaging, at 2 µM; inhibition: stronger effect = higher value; nuclei count: measured here: cell number, toxicity.
In test [4] the target is Voltage-gated potassium channel subunit beta-2 (Rattus norvegicus) (UniProt P62483). In words: KvBeta enzyme negative modulators, primary screen, biochemical, NADPH fluorescence (AID 622;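 active = fluorescence slope higher than the sample average by over 3 SD, cut at about -0.22 in these data, passing the limit was not always enough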;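 note: slope of raw intensity against log time taken from 70 to 1610 s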). To be noted: recombinant KvBeta, 4-cyanobenzaldehyde reduction, at 10 µM, stronger effect = higher value.
Chain of Voltage-gated potassium channel subunit beta-2 (Rattus norvegicus) (P62483 whole entry, looked up): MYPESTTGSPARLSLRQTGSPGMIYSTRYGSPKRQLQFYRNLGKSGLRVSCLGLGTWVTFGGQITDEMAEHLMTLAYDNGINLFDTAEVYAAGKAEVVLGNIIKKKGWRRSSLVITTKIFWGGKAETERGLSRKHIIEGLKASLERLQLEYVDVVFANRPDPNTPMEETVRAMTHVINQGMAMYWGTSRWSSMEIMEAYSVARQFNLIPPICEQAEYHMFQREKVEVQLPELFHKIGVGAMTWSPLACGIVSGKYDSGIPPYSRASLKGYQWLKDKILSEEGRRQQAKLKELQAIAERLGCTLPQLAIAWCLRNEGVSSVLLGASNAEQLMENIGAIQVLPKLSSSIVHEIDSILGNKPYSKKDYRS
The target is the same in test [5]. In words: KvBeta positive modulators, primary screen, biochemical, NADPH fluorescence (AID 623;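 active = NADPH fluorescence slope more negative than the mean of all samples by about 3 SD, 99.7% confidence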;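 note: fluorescence intensity change per second fitted from 20 to 320 s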). Conditions: Recombinant KvBeta, NADPH fluorescence decrease slope, 10 min; at 10 µM; stronger effect = lower value.
For test [6], the target named is Alpha-2C adrenergic receptor (Homo sapiens) (UniProt P18825). In words: modulators of alpha2C/GIRK thallium flux, primary screen, cell-based, HEK293 alpha2C/GIRK1/2 (AID 624;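 active = fluorescence slope after compound addition differing from the mean of all screened samples at 99.7% confidence, in either direction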;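 note: slope of fluorescence ratio to pre-addition baseline per second over 15 to 24 s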). Conditions: thallium flux BTC fluorescence, at 10 µM, actives lie on both sides.
Chain of Alpha-2C adrenergic receptor (Homo sapiens) (P18825 whole entry, looked up): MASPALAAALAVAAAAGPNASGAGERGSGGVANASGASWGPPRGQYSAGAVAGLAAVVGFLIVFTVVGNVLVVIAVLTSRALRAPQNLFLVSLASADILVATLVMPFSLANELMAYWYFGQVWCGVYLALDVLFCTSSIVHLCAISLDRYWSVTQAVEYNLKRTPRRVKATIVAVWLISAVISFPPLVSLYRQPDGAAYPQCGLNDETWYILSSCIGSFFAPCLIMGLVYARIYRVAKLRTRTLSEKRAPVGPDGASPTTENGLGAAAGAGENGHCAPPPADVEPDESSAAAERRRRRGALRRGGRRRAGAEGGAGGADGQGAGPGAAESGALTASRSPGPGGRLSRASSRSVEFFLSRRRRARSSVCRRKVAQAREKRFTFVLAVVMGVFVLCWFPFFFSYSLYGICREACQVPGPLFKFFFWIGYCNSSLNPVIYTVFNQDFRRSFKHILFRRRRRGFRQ
The nature of test [7]: inhibitors of Sendai virus-induced IRF3 signaling, primary screen, TLR/RLR signaling modifier project, cell-based, Sendai virus stimulus, luciferase, 10K MLSCN set (AID 602276).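 Note: firefly luciferase from ISG56 promoter only with Renilla not read in this screen; 0% = Sendai virus plus DMSO and 100% = medium plus DMSO without virus.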 To be noted: HEK293 RL24 IRF3 luciferase reporter, at 10 µM, stronger effect = higher value. A general note: Reporter assays use an easily measured gene product as a stand-in for the process of interest.
A short description of test [8]: inhibitors of poly I:C-induced TLR3 signaling, primary screen, cell-based, poly I:C stimulus, luciferase, 10K MLSCN set (AID 602277;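 active = inhibition of the reporter signal at or above 50%; inactive = inhibition below 50%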). To be noted: HEK293-TLR3 RL24 IRF3 luciferase reporter, at 10 µM, stronger effect = higher value.

Calls of active or inactive are those of the source.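 Rule for the calls, unless noted: active = inhibition at or above 50% at 10 µM; inactive = inhibition below 50%.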

For the compound `CCOC(=O)c1sc2nc(NC(=O)COc3ccccc3)sc2c1C`, the cell count in test [1] is 715. Besides, the inhibition (usually the change of the read-out against control, counted positive when it falls) in test [1] was -6.9% (inactive); in test [3] it was -12.6% (inactive); in test [7], -24% (inactive); in test [8], -40.4% (inactive). Besides, the inhibition of aggregation in test [2] was 9.3% (inactive). Further, the nuclei count in test [2] is 106%; in test [3], 105%. The fluorescence slope in test [4] is -0.591 (inactive). In addition, the NADPH fluorescence slope in test [5] is -1.3e-05 (inactive). Besides, the slope in test [6] was 0.00688 (inactive).

Consider `O=C(OC1CCOC1=O)c1ccc2ccccc2n1` (stereo not drawn), for which, in test [1], the cell count amounted to 633. The inhibition was 4.2% (inactive) in test [1], 38.1% (inactive) in test [3], 20.6% (inactive) in test [7] and 29.1% (inactive) in test [8]. The inhibition of aggregation in test [2] was -0.9% (inactive). For the same compound, the nuclei count in test [2] was determined as 100%; in test [3] it was 76%. In addition, the fluorescence slope in test [4] was -0.324 (inactive). The NADPH fluorescence slope in test [5] is 2.9e-05 (inactive). The slope in test [6] is 0.00579 (inactive).

With `CCc1ccc(NC(=O)CS(=O)CC(=O)NC(C)CCc2ccco2)cc1` (stereo not drawn), the cell count in test [1] turned out to be 388. In addition, the inhibition in test [1] was 0.6% (inactive); in test [3], -203% (inactive); in test [7] it was 5.19% (inactive); in test [8], 13.9% (inactive). Moreover, the inhibition of aggregation in test [2] is 18.9% (inactive). Moreover, the nuclei count is 94.8% in test [2] and 116% in test [3]. The fluorescence slope in test [4] was -0.484 (inactive). Besides, the NADPH fluorescence slope in test [5] is -1.8e-05 (inactive). The slope in test [6] was 0.00694 (inactive).

On to `CN1CCN(C(=O)C2(NC(=O)Nc3cccc(F)c3)CCCCC2)CC1`, for which the cell count in test [1] came to 586. The inhibition is -33.7% (inactive) in test [1], -39.7% (inactive) in test [3], 3.99% (inactive) in test [7] and 3.07% (inactive) in test [8]. Moreover, in test [2], the inhibition of aggregation is -14.5% (inactive). Moreover, the nuclei count in test [2] worked out at 105%; in test [3], 109%. The fluorescence slope in test [4] is -0.596 (inactive). Moreover, in test [5], the NADPH fluorescence slope was -4.2e-05 (inactive). In test [6], the slope was 0.00664 (inactive).

`O=C(CNCCC1=CCCCC1)Nc1ccccc1N1CCCCC1`: in test [1], the cell count worked out at 531. In addition, the inhibition in test [1] was -56.1% (inactive); in test [3], -65.7% (inactive); in test [7], 7.21% (inactive); in test [8], 18.4% (inactive). For the same compound, the inhibition of aggregation in test [2] was -10.4% (inactive). In addition, the nuclei count in test [2] was determined as 107%; in test [3], 109%. In addition, the fluorescence slope in test [4] was -0.581 (inactive). The NADPH fluorescence slope in test [5] is -2.4e-05 (inactive). Moreover, the slope in test [6] is 0.00492 (inactive).

Turning to `CCN(CCNC(=O)C1CCN(S(=O)(=O)c2cccc3cccnc23)CC1)c1ccccc1`, in test [1], the cell count was determined as 614. Further, the inhibition in test [1] was 5.8% (inactive); in test [3], 2.5% (inactive); in test [7], 11.9% (inactive); in test [8], 12.7% (inactive). In addition, in test [2], the inhibition of aggregation was -11% (inactive). Besides, the results for the nuclei count in test [2] and in test [3] were 112% and 108%, respectively. Moreover, the fluorescence slope in test [4] is -0.569 (inactive). Moreover, the NADPH fluorescence slope in test [5] is 2.5e-05 (inactive). Also, the slope in test [6] was 0.00561 (inactive).

On to `O=C1COc2ccc(C(=O)COC(=O)CCc3ccc(S(=O)(=O)N4CCOCC4)cc3)cc2N1`, for which the cell count in test [1] is 410. Further, the inhibition was -1.9% (inactive) in test [1], -119% (inactive) in test [3], 4.84% (inactive) in test [7] and 23.5% (inactive) in test [8]. In addition, the inhibition of aggregation in test [2] was 12.6% (inactive). For the same compound, the nuclei count came out at 90.4% in test [2] and 104% in test [3]. Further, the fluorescence slope in test [4] is -0.37 (inactive). In addition, the NADPH fluorescence slope in test [5] was -5.9e-05 (inactive). In addition, the slope in test [6] is 0.00618 (inactive).

For `Cc1c(NC(=O)c2nn(C)c(=O)c3ccccc23)c(=O)n(-c2ccccc2)n1C`, the cell count in test [1] worked out at 426. In addition, the inhibition in test [1] is 4.2% (inactive); in test [3], -56.3% (inactive); in test [7], 0.784% (inactive); in test [8], -0.356% (inactive). In test [2], the inhibition of aggregation was -1.2% (inactive). Also, the nuclei count was 98.9% in test [2] and 136% in test [3]. Moreover, in test [4], the fluorescence slope was -0.496 (inactive). Besides, the NADPH fluorescence slope in test [5] is -1.3e-05 (inactive). Besides, the slope in test [6] is 0.00499 (inactive).

Take `CCOC(=O)Cc1csc(NC(=O)CSc2nnc(-c3ccncc3)n2Cc2ccco2)n1`: in test [1], the cell count amounted to 516. In addition, the inhibition in test [1] was -12.9% (inactive); in test [3], -61.4% (inactive); in test [7], 10.4% (inactive); in test [8] it was 10.6% (inactive). For the same compound, the inhibition of aggregation in test [2] was 14.5% (inactive). For the same compound, the results for the nuclei count in test [2] and in test [3] were 97.6% and 122%, respectively. Further, in test [4], the fluorescence slope was -0.595 (inactive). In addition, in test [5], the NADPH fluorescence slope was -6.1e-05 (inactive). Moreover, the slope in test [6] was 0.0058 (inactive).

For the compound `O=C(Nc1cccc(NC(=O)c2ccco2)c1)c1ccc2c(c1)OCO2`, the cell count in test [1] is 696. Besides, the inhibition was -6.1% (inactive) in test [1], -70.1% (inactive) in test [3], 7.09% (inactive) in test [7] and -29.5% (inactive) in test [8]. In test [2], the inhibition of aggregation was -10.2% (inactive). The nuclei count was determined as 108% in test [2] and 121% in test [3]. Besides, the fluorescence slope in test [4] was -0.418 (inactive). The NADPH fluorescence slope in test [5] is 2.7e-06 (inactive). For the same compound, the slope in test [6] was 0.00264 (inactive).

For the compound `Cc1noc(/C=C/N(C)C)c1S(=O)(=O)N1CCCC(C(=O)NC2CCCCC2)C1` (stereo not drawn), in test [1], the cell count came out at 625. Besides, the inhibition in test [1] was 11.7% (inactive); in test [3], 34.5% (inactive); in test [7], 16.1% (inactive); in test [8] it was 14.8% (inactive). In addition, the inhibition of aggregation in test [2] is 7.9% (inactive). Besides, the results for the nuclei count in test [2] and in test [3] were 93.6% and 62.5%, respectively. In addition, in test [4], the fluorescence slope is -0.566 (inactive). For the same compound, the NADPH fluorescence slope in test [5] is 1.6e-05 (inactive). The slope in test [6] was 0.0069 (inactive).

On to `O=C(C1=C(O)C(=O)N(Cc2ccccc2)C1c1ccncc1)c1ccco1` (stereo not drawn), for which the cell count in test [1] was determined as 382. Besides, the inhibition in test [1] is 8.3% (inactive); in test [3], -216% (inactive); in test [7], -5.31% (inactive); in test [8], 2.12% (inactive). Besides, in test [2], the inhibition of aggregation is -3.4% (inactive). For the same compound, the values for the nuclei count in test [2] and in test [3] were 116% and 143%, respectively. Moreover, in test [4], the fluorescence slope was -0.192 (inactive). Besides, the NADPH fluorescence slope in test [5] was 2.5e-06 (inactive). Moreover, the slope in test [6] was 0.0062 (inactive).

Take `O=C(Nc1ccccc1C(=O)N1CCOCC1)c1cccc(S(=O)(=O)N2CCCC2)c1`: in test [1], the cell count amounted to 440. Besides, the inhibition in test [1] was -5.3% (inactive); in test [3] it was -138% (inactive); in test [7], 2.51% (inactive); in test [8], 22.9% (inactive). For the same compound, the inhibition of aggregation in test [2] was 0.3% (inactive). Besides, the nuclei count is 92.3% in test [2] and 118% in test [3]. The fluorescence slope in test [4] is -0.455 (inactive). The NADPH fluorescence slope in test [5] is 4.9e-06 (inactive). Moreover, in test [6], the slope was 0.00695 (inactive).
